Assay results as given in PubChem BioAssay (NCATS).
Records with an inconclusive call do not appear. Calls of active or inactive are those of the source. Calls come from the whole dose curve; as a rule, active = well fitted curve in the direction sought with a large enough effect; inconclusive = small, poorly fitted or top-dose-only effect, or another doubt; inactive = no such curve, though single readings can be large; an effect the other way counts as inactive or inconclusive.

How the values were obtained:
[1] = tested on: Zika virus NS2B-NS3 protease (linked construct); test: Primary screen NINDS Rhodamine qHTS for Zika virus inhibitors (AID 1347160); note: nearly all actives have a fitted effect of over 55% in size; note: potency is the fitted concentration of half-maximal effect
Outline: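 Rhodamine110-peptide cleavage (1.5 µM substrate) by 25 nM linked NS2B-NS3 enzyme at pH 8.0 (Tris, Tween 20), after 15 min RT preincubation with compounds; 15-min fluorescence change normalized to controls and Hill-fitted.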

[2] = OV-KATE Cancer Cell Toxicity qHTS against the NCATS CANVASS Library (AID 1347345); note: potency is the fitted concentration of half-maximal effect
Outline: (§1)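 ATP content after 72 h treatment, detected by CellTiter-Glo luminescence (15min room-temperature development), reflects cell viability. Wells contained 1000 cells and received compounds at 11 concentrations.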

[3] = HPAF-II Cancer Cell Toxicity qHTS against the NCATS CANVASS Library (AID 1347346); note: nearly all actives have a fitted effect of over 55% in size; note: potency is the fitted concentration of half-maximal effect
Outline: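 1000 HPAF-II cells/well; 4 h pre-incubation; 11-pnt compound titration; 72 h, 37 degrees C/5% CO2; CellTiter-Glo, 15 min RT; luminescence read.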

[4] = U-118MG Cancer Cell Toxicity qHTS against the NCATS CANVASS Library (AID 1347351); note: potency is the fitted concentration of half-maximal effect
Outline: as §1

[5] = HPAF-II 24hr Apoptosis Induction qHTS against the NCATS CANVASS Library (AID 1347356)
Outline: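 500 HPAF-II cells/well; compounds in 11-pnt qHTS; 24 h, 37 C/5% CO2; Caspase-Glo 3/7 added, 15 min RT dark; luminescence read. Doxorubicin control.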

[6] = HEK293 18hr Apoptosis Induction qHTS against the NCATS CANVASS Library (AID 1347357); note: potency is the fitted concentration of half-maximal effect
Outline: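 Cells seeded at 500/well in DMEM + 10% FBS. Compounds pinned, 11 concentrations. 18 h, 37 degrees C/5% CO2. Caspase-Glo 3/7 added, 15 min RT dark, luminescence read.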

[7] = HPAF-II 12hr Apoptosis Induction qHTS against the NCATS CANVASS Library (AID 1347358)
Outline: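 Caspase-Glo 3/7 luminescence (DEVD substrate) reports caspase activity in HPAF-II cells after 12 h compound treatment at 37 degrees C. Compounds were tested in an 11-point series. Doxorubicin served as control.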

[8] = HEK293 24hr Apoptosis Induction qHTS against the NCATS CANVASS Library (AID 1347359); note: potency is the fitted concentration of half-maximal effect
Outline: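 HEK293 cells, 500 per well, exposed to an 11-point compound series for 24 hours at 37 degrees C. Caspase 3/7 activity read by Caspase-Glo luminescence (DEVD substrate) after 15 min at room temperature.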

[9] = HEK293 12hr Apoptosis Induction qHTS against the NCATS CANVASS Library (AID 1347361); note: potency is the fitted concentration of half-maximal effect
Outline: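 Cells are seeded, dosed with an 11-point compound series and incubated 12 hours. Caspase-3/7 activity is detected by luminescent DEVD-substrate reagent after 15 minutes at room temperature.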

[10] = biological target: Luciferin 4-monooxygenase (Photinus pyralis) (UniProt P08659); test: Firefly luciferase counterscreen qHTS: Assay Interference Panel against the NCATS CANVASS Library (AID 1347363); note: potency is the fitted concentration of half-maximal effect
Sequence of Luciferin 4-monooxygenase (Photinus pyralis) (P08659 whole entry, looked up): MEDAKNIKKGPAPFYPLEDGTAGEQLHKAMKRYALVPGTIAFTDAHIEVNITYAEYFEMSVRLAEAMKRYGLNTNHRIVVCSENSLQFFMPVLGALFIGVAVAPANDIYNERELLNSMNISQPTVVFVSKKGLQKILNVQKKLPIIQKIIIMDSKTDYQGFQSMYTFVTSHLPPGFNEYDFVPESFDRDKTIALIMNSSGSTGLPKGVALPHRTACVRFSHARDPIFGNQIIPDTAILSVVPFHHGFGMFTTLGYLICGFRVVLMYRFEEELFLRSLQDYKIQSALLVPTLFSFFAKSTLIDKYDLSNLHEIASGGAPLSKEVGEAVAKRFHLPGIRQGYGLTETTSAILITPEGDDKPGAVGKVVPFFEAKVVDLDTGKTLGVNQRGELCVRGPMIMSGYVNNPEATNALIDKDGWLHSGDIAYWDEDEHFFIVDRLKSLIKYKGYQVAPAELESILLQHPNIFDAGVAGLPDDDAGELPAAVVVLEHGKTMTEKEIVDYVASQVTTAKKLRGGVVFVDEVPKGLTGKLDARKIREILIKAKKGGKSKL
Outline: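 Purified P. pyralis luciferase (0.04 ug/mL, 4x reagent) added to Tris-acetate buffer with 0.013 mM D-luciferin, 0.013 mM ATP and 13.3 mM Mg-acetate; compounds preincubated 15 min, then luminescence read after 5 min, RT.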

[11] = KB-3-1 Cancer Cell Toxicity qHTS against the NCATS CANVASS Library (AID 1347366); note: nearly all actives have a fitted effect of over 75% in size; note: potency is the fitted concentration of half-maximal effect
Outline: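 Luminescence from CellTiter-Glo (10 min, room temperature) measured KB-3-1 viability after 72 hr compound exposure at 37C. Cells were seeded at 500/well and tested in an 11-point series.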

[12] = qHTS for ATAD5 Agonist screened against the NCATS CANVASS Library (AID 1347367);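 note: luciferase reporter driven by ATAD5 which rises upon DNA damage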
Outline: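 HEK293T-ATAD5 luc reporter; 2000 cells/well; 5hr settle; cpd 11-pt qHTS; 16hr 37C 5% CO2 dark; viability by CellTiter-Fluor (AFC fluorescence); then luciferase luminescence, 30min RT.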

[13] = MCF7 Cancer Cell Toxicity qHTS against the NCATS CANVASS Library (AID 1347369); note: potency is the fitted concentration of half-maximal effect
Outline: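 Cells seeded at 500/well, then compound pinned. Plates incubated 72 hr at 37C, 5% CO2. CellTiterGlo added; luminescence read.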

[14] = qHTS for ATAD5 Antagonist screened against the NCATS CANVASS Library (AID 1347370); note: nearly all actives have a fitted effect of over 65% in size; note: potency is the fitted concentration of half-maximal effect
Outline: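 HEK293T-ATAD5 luc reporter, 2000 cells/well; 5hr attach; cpd + 10 uM 5-FUrd; 16hr 37C, 5% CO2. Readouts: CellTiter-Fluor fluorescence (1hr), then Amplite luciferase luminescence (30min RT).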

[15] = J3T Cancer Cell Toxicity qHTS against the NCATS CANVASS Library (AID 1347371); note: potency is the fitted concentration of half-maximal effect
Outline: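 Dog glioma J3T, 500 cells/well; cpd 11-pt qHTS; 72 hr, 37C/5% CO2; CellTiterGlo ATP luminescence readout.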

[16] = biological target: Nuclear receptor subfamily 1 group I member 3 (Homo sapiens) (UniProt Q14994); test: qHTS for Constitutive Androstane Receptor (CAR) Antagonist screened against the NCATS CANVASS Library (AID 1347372); note: potency is the fitted concentration of half-maximal effect
Sequence of Nuclear receptor subfamily 1 group I member 3 (Homo sapiens) (Q14994 whole entry, looked up): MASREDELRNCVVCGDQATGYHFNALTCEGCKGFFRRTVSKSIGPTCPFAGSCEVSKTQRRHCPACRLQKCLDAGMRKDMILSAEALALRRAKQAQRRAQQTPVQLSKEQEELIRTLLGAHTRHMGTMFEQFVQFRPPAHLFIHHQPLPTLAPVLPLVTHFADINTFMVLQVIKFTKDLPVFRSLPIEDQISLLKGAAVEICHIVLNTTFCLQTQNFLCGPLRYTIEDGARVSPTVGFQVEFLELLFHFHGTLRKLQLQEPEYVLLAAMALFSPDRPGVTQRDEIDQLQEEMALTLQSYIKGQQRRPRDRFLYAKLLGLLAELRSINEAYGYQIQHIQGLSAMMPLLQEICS
Outline: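 Luminescence readout (ONE-Glo, 30 min RT) of CYP2B6-2.2kb reporter in HepG2-hCAR cells after 24hr, 37C treatment with compound against 50 nM CITCO; CellTiter-Fluor viability read beforehand.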

[17] = biological target: Nuclear receptor subfamily 1 group I member 3 (Homo sapiens) (UniProt Q14994); test: qHTS for Constitutive Androstane Receptor (CAR) Agonist screened against the NCATS CANVASS Library (AID 1347373);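 note: every well also contained 1.5 µM PK11195 alongside the test compound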
Outline: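 Luciferase read-out (ONE-Glo, 30 min RT) of CYP2B6-2.2kb promoter activity in double-stable HepG2-hCAR cells after 24hr compound exposure with 1.5uM PK11195 present; viability measured first by CellTiter-Fluor.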

[18] = Inflammasome Signaling qHTS Counterscreen: IL-1-beta AlphaLISA counterscreen against the NCATS CANVASS Library (AID 1347381);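 note: cell-free check with purified IL-1β in medium and no THP-1 cells; series mostly up to about 57 µM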
Outline: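 Here, no cellular stimulation occurs; compounds in an 11-point series meet 4 pg purified IL-1-beta directly. Bead-based AlphaLISA detection follows (1 h acceptor/antibody, then 30 min donor, dark, room temperature), with excitation at 680 nm.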

[19] = Viability qHTS for inhibitors of the SERCaMP assay screened against the NCATS CANVASS Library (AID 1347400); note: nearly all actives have a fitted effect of over 70% in size; note: potency is the fitted concentration of half-maximal effect
Outline: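 CellTiter-Glo luminescence readout after 48 h compound exposure (11-pnt qHTS series) of SH-SY5Y-GLuc SERCaMP MJH297 cells seeded at 1000 cells/well; bortezomib positive control.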

[20] = 10-beta competent E. coli microbial cell viability qHTS against the NCATS CANVASS Library (AID 1347376); note: series mostly up to about 46 µM
Outline: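 Luminescence from BacTiter-Glo ATP detection served as the viability read-out; bacteria (0.2 OD) had been incubated overnight at 37C with pin-transferred compounds at 11 concentrations.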

Measured: Potency

O=C1c2c(O)cc(O)cc2O[C@@H](c2ccc(O)cc2)[C@@H]1c1c(O)cc(O)c2c(=O)cc(-c3ccc(O)c(O)c3)oc12
active: [1] 3.92 µM
not listed: [20]
inactive: all other assays above

C[C@@H]1O[C@@H](Oc2c(-c3ccc(O)cc3)oc3cc(O)cc(O)c3c2=O)[C@H](O)[C@H](O)[C@H]1O
active: [1] 44 µM
not listed: [2]
inactive: all other assays above

C[C@@H]1O[C@@H](O[C@@H]2[C@@H](O)[C@H](O[C@@H]3[C@@H](O)[C@@H](O)C(O[C@H]4[C@H](OC(=O)[C@]56CCC(C)(C)C[C@H]5C5=CCC7[C@@]8(C)C[C@H](O)[C@H](O[C@@H]9C[C@H](CO)[C@@H](O)[C@H](O)[C@H]9O)[C@@](C)(CO)C8[C@H](O)C[C@@]7(C)[C@]5(C)CC6)OC[C@H](O)[C@@H]4O)O[C@H]3C)OC[C@H]2O)[C@H](O)[C@H](O)[C@H]1O (some centres undefined)
active: [1] 24.3 µM
inactive: all other assays above

C/C1=C/[C@@H](C)[C@H](O)C/C=C/CC/C=C/C(=O)O[C@@H]1[C@H](C)C(=O)/C=C/CC1CC(=O)NC(=O)C1
active: [1] 44 µM | [2] 18.8 µM | [3] 13.3 µM | [4] 21.1 µM | [11] 13.2 µM | [14] 16.6 µM | [15] 16.6 µM | [19] 38.1 µM
not listed: [9] | [16]
inactive: all other assays above

C=C(C)[C@@H]1CC[C@]2(C)CC[C@]3(C)[C@H](CC[C@@H]4[C@@]5(C)CC[C@H](O)C(C)(C)[C@@H]5CC[C@]43C)[C@@H]12
inactive: all assays above

COc1c(O)cc2oc(-c3ccccc3)cc(=O)c2c1O
active: [1] 44 µM | [10] 0.544 µM
not listed: [11] | [12] | [17]
inactive: all other assays above

O=C1CC(c2cc(O)cc(O)c2)Oc2cc(O)ccc21 (centres undefined)
active: [1] 34.9 µM
not listed: [19]
inactive: all other assays above

CC(C)(Br)[C@@H](Cl)C[C@H](Br)[C@](C)(Cl)/C=C/Br
active: [1] 34.9 µM | [2] 23.6 µM | [3] 26.6 µM | [4] 18.8 µM
not listed: [19]
inactive: all other assays above

C=CC(C)(C)C(=O)[C@@H](C)[C@@H]1CC[C@](C)(C=C)O1
inactive: all assays above

CN1CCc2cc3c(c4c2[C@H]1[C@@H](O)c1ccccc1-4)OCO3
active: [1] 44 µM | [3] 13.3 µM | [13] 26.2 µM
not listed: [11] | [14] | [19]
inactive: all other assays above

C=C1C(=O)O[C@H]2[C@H]1CC/C(CO)=C\CC[C@@]1(C)O[C@@H]21
active: [2] 18.8 µM | [3] 16.8 µM | [4] 18.8 µM | [9] 23.5 µM | [14] 20.9 µM | [15] 18.7 µM | [16] 20.9 µM | [19] 34 µM
not listed: [6] | [11] | [13]
inactive: all other assays above

CCCCCCCCC[C@@H]1C[C@@H]2CC[C@H]3[C@@H](C(=O)OCCCCN=C(N)N)[C@@H](C)N=C(N1)N23
active: [2] 13 µM | [3] 14.7 µM | [4] 11.6 µM | [11] 0.578 µM | [15] 11.5 µM
not listed: [13] | [16]
inactive: all other assays above

O=C1C[C@@H](c2ccc(O)c(-c3c(O)cc(O)c4c3O[C@H](c3ccc(O)cc3)CC4=O)c2)Oc2cc(O)cc(O)c21
active: [1] 4.84 µM
inactive: all other assays above

C/C(=C\[C@H](C)C(=O)CCCC1CC(=O)NC(=O)C1)[C@@H]1OC(=O)/C=C/CC/C=C/C[C@@H](O)[C@@H]1C
active: [1] 17.5 µM | [2] 2.11 µM | [3] 1.49 µM | [11] 14.8 µM | [14] 2.34 µM | [15] 2.64 µM | [16] 3.71 µM | [19] 5.38 µM
not listed: [4]
inactive: all other assays above

C[C@@]12CCC[C@@](C)(C(=O)O)[C@H]1CC[C@]13C[C@H]4C[C@H](O[C@@]4(C)C1)[C@H]32
active: [1] 3.92 µM
inactive: all other assays above

CC(=O)[C@@H]1[C@@H](O)C[C@H]2[C@]3(C)CC[C@H]4C(C)(C)CCC[C@]4(CO)[C@H]3C[C@H]3OC(=O)[C@@H]1[C@@]32C
active: [1] 55.3 µM
inactive: all other assays above

O=c1cc(-c2ccc(O)c(O[C@@H]3O[C@H](CO)[C@@H](O)[C@H](O)[C@H]3O)c2)oc2cc(O[C@@H]3O[C@H](CO)[C@@H](O)[C@H](O)[C@H]3O)cc(O)c12
active: [1] 27.7 µM
inactive: all other assays above

COc1ccc([C@@H]2c3cc(OC)c(OC)cc3C(=O)C(C)C2C)cc1OC (some centres undefined)
active: [14] 20.9 µM
not listed: [19]
inactive: all other assays above

Oc1ccc([C@H]2Oc3ccc(/C=C/c4cc(O)cc(O)c4)cc3C2c2cc(O)cc(O)c2)cc1 (some centres undefined)
active: [1] 24.7 µM
inactive: all other assays above

C=CC(=C)CC[C@]1(C)[C@H]2C[C@H](OC(=O)C(C)CC)C=C3[C@H](OC(C)=O)O[C@H](OC(C)=O)[C@@]32[C@H](OC)C[C@@H]1C (some centres undefined)
inactive: [10] | [12] | [17] | [20] | [18]
active: [1] 32.1 µM | [2] 2.17 µM | [3] 3.43 µM | [4] 3.43 µM | [6] 13.6 µM | [8] 9.59 µM | [9] 17.1 µM | [11] 6.79 µM | [13] 12.1 µM | [14] 10.8 µM | [15] 4.81 µM | [16] 12.1 µM | [19] 2.21 µM
